# Artemis inh = blocks endonuclease activity of human Artemis; Q96SD1; recombinant Artemis, quenched FAM hairpin cleavage fluorescence; inhibition, % at 10 µM; actives 0.78% (n = 30,000);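 active means at 10 µM dose, at least 30% inhibition, measured as corrected fluorescence normalized to stimulator and neutral control wells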
# Active calls of the source: *. Only a selection was taken, and hits are over-represented in it overall.
SMILES,Artemis inh
COCCn1c(-c2ccccc2)cc(C(=O)O)c1C,-1
Cc1nc2c(c(C)nn2-c2ccccc2)c(C)c1CCC(=O)N1CCC2(CC1)OCCO2,-1
CCOc1ccc(C2(C#N)CC[N+](C)(C)CC2)cc1,0
CCOC(=O)c1cc(C)n(CCc2cnc[nH]2)c1C,-3
O=c1c2ccccc2nc(-c2cccs2)n1-c1ccccc1,3
CC(C)NC(C)C(=O)C12CC3CC(CC(C3)C1)C2 (stereo unspecified),3
CCOC(=O)c1c(-n2c(C)cc(/C=C3/C(=O)NC(=O)N(CC)C3=O)c2C)sc2c1CCCC2,35*
CCn1nc(-c2cccs2)nc2c(=O)n(C)c(=O)nc1-2,71*
Cc1ccc(N2C(=O)/C(=C/N3CCN(C(=O)c4ccco4)CC3)C(=O)NC2=S)cc1C,31*
CCOC(=O)C(O)(c1ccc(N(CC)S(=O)(=O)c2ccccc2)cc1)C(F)(F)F (stereo unspecified),-7
CC(=O)OC1(c2ccccc2)CCN(C)C(C)C1C (stereo unspecified),-4
CCN(CC)CC(=O)Nc1ccc(Cl)cc1C(=O)c1ccccc1,5
CC(Cc1ccccc1)[n+]1cc(/N=C(\[O-])Nc2ccccc2)on1 (stereo unspecified),1
O=c1c2ccccc2nc(CSc2ncnc3nc[nH]c23)n1-c1ccc(Cl)c(Cl)c1,1
CCC(C)C12CN3CCN(CC(C)(C3)C1=O)C2 (stereo unspecified),0
